# In the library only some 21% were active in any assay of this set; here they are far more common.
# Pf growth 48h – P. falciparum growth inhibition at 48 hours (one generation). P. falciparum luciferase growth in erythrocytes, 48 h. Potency, µM (titrated, usually from 28.7 µM), for the others: at the top dose activity change, negative = inhibition, actives largely listed as inhibitors. hit rate 5.9% among 310,000. AID 504832; note: potency is the fitted concentration of half-maximal effect; % is set by controls: 0 for no effect and ±100 for the full control effect
#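 Cell-based growth assay: transgenic P. falciparum expressing firefly luciferase, cultured in red cells within RPMI 1640 containing 0.5% w/v Albumax, 24 mM bicarbonate and gentamycin. A drop in luciferase activity indicates inhibition.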
# Pf growth 96h – P. falciparum growth inhibition at 96 hour, primary screen for plastid delayed-death inhibitors. P. falciparum luciferase reporter growth, 96 h. Potency, µM (top dose mostly 28.7 µM), for inactives: at the highest dose activity change, negative = inhibition, most hits filed as inhibitors. hit rate 6.9% among 320,000. AID 504834; note: potency is the fitted concentration of half-maximal effect; % is set by controls: 0 for no effect and ±100 for the full control effect
#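 Plates of compound plus infected erythrocytes (2% hematocrit, 0.05% parasitemia final) incubate 96 hours, 37 C, 5% CO2. Detection reagent added; reduced luminescence from the parasites' luciferase reporter flags inhibition.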
# HCMV inh – blocks human cytomegalovirus replication | activity change, negative = inhibition, % at 57.5 µM | HFF cells, HCMV-luciferase reporter, 72 h; active compounds read low | hit rate 4.5% among 410,000 | AID 1259415; in the data active = activity change below about -60%; inconclusive = no clear call, values can overlap the other calls; inactive = above about -39%; note: % is set by controls: 0 for no effect and ±100 for the full control effect
#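 Compounds were evaluated in HFFs infected with an HCMV luciferase reporter virus (MOI 1 PFU/cell). Luciferase in lysates collected 72 h post infection served as the replication measure.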
# Shiga inhibitor – Shiga toxin inhibition | inhibition, % at 38.7 µM | Vero cells, Shiga toxin protein synthesis inhibition reporter | hit rate 9.2% among 290,000 | AID 2315; in the data active = inhibition mostly above about 28%, no sharp cut-off; inactive = mostly below about 43%; note: 0% is about no effect
# HCV inh – blocks hepatitis C virus; Potency, µM (doses to about 41.8 µM), inactives show at the highest dose activity change, negative = inhibition, most hits filed as inhibitors; hit rate 3.4% among 340,000; Huh7.5.1 HCVcc-Cre infection, luciferase reporter, 44 h; note: potency is the fitted concentration of half-maximal effect; % is set by controls: 0 for no effect and ±100 for the full control effect
#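 Seed cells (1,000/well) for 4 h; treat with compound and infect with HCVcc-Cre, moi about 0.5. Incubate 44 h, then detect luciferase activity.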
# Cycloheximide cs – counter-screen for Shiga toxin inhibitors: cycloheximide protein synthesis inhibition | max response, % | hit rate 12% among 300,000 | cell reporter, cycloheximide protein synthesis inhibition counterscreen; in the data active = max response mostly above about 13%, no sharp cut-off; inactive = mostly below about 14%; note: read at 38.3 µM for the half of the compounds with a filed dose; 0% is about no effect
# * marks the source's active call; other numbers are inactive results; ? = inconclusive; / = no result shown; [ ] = dose if it differs, or a comment. Unless noted, calls come from the whole dose curve; as a rule, active = well fitted inhibition curve with a large enough effect; inconclusive = small, poorly fitted or top-dose-only effect, or another doubt; inactive = no such curve, though single readings can be large or run the other way.
SMILES,Pf growth 48h,Pf growth 96h,HCMV inh,Shiga inhibitor,HCV inh,Cycloheximide cs
COc1ccc(C[C@H]2CN3C(=NC[C@@H]3Cc3ccccc3)N2CCNC(=O)CCC2CCCCC2)cc1,3.7µM*,2.94µM*,-32.5,-24.2,-60.1%,-3.5
COc1ccc(OC)c2c(C)cc(N3CCCCCC3)nc12,-15.3%,?,-27.2,-1.6,-19.3%,-3.2
O=C(NC(=S)Nc1ccc([N+](=O)[O-])cc1)c1ccco1,/,/,22.4,/,/,/
COC(=O)c1ccccc1OCC(=O)N1CCN(c2ccc(F)cc2)CC1,-3.3%,80.6%,30.1,-12.7,?,-2.1
COc1ccc(OC)c(NC(=O)C2(C)CCN2C(C)C)c1 (stereo not given),/,/,-2.7,/,/,/
O=C(NC(=S)Nc1ccc2[nH]ncc2c1)c1ccccc1,73.9%,/,4.2,88.4*,?,35.1*
COC(=O)CNC(=O)C1Cc2ccccc2CN1S(=O)(=O)c1ccc(F)cc1 (stereo not given),-11.3%[0.00184 µM],-6.9%,-22.4,22.5,16.1%,-3.2
O=C(Nc1ccc(F)cc1)c1cccnc1NCCc1ccccc1,?,3.7µM*,-29.4,-11.6,16.9%,-2.7
CC1=CC2=NC(=O)/C(=C\c3cc(C)n(-c4ccccc4)c3C)C(=N)N2O1,?,?,5.0,0.9,-20.9%,-1.1
CN1CCN(S(=O)(=O)c2ccc3ccccc3c2)CC1,/,46.6%,8.9,-15.7,13.7%,-7.2
C[C@H](CO)N1C[C@H](C)[C@@H](CN(C)C(=O)Nc2ccc3c(c2)OCO3)Oc2ccc(NS(=O)(=O)c3ccccc3)cc2C1=O,/,/,-9.6,/,0.5%,/
NNC(=O)c1sc(-c2ccc(Cl)cc2)cc1N,-17.2%,25.8%,-12.1,65.9*,19.0%,44.5*
Cc1cc(Cl)cc(Cl)c1OCCCCN(C)C,?,7.9%,15.3,-16.9,?,47.2*
COc1ccccc1N1CCN(/N=C/c2ccccc2C(=O)O)CC1,-16.0%,5.2%,79.4,28.4*,2.5%,17.2*
CCCCNc1nnc(SCC(=O)N2CCN(S(=O)(=O)c3ccc4ccccc4c3)CC2)s1,/,5.22µM*,-2.1,-7.2,?,12.3
N/C(=N\O)c1ccccc1N1CCCCC1,42.5%,?,-17.9,-1.6,7.4%,-1.8
Cc1nc(C(F)(F)F)ccc1C(=O)N1CCC1(C)C(=O)NS(=O)(=O)c1ccc(C(C)(C)C)cc1 (stereo not given),/,/,-81.2*,/,/,/
Cc1ccccc1NS(=O)(=O)c1ccc(NS(=O)(=O)c2cccs2)cc1,9.5%,3.3%,-16.8,-6.7,-0.2%,2.1
Cc1ccc(-n2nnc(-c3cnc4ccccc4c3)n2)cc1,126.3%,238.9%,53.1,69.4,15.8%,57.4*
CCOc1ccc(C(NC(=O)CC)c2c(O)ccc3ccccc23)cc1 (stereo not given),13.1µM*,?,23.3,-9.6,14.6%,-1.4
Cc1cc(C)c(S(=O)(=O)/N=C2\C=C(Nc3ccc(C(=O)O)cc3)C(=O)c3ccccc32)c(C)c1,9.28µM*,18.0%,-85.2*,23.5,?,6.4
COC(=O)[C@H](C)NC(=O)c1cc2c(cn1)[nH]c1ccccc12,5.0%,0.0%,1.1,24.3,-4.8%,15.2*
CCOC(=O)c1ccc2[nH]c3c(c2c1)CCCC3O (stereo not given),30.3%,26.8%,-6.2,35.0,10µM*,23.9*
COc1ccc(NC(=O)c2ccco2)cc1NC(=O)c1ccc(Br)o1,18.3%,?,-23.3,12.3,?,0.7
NC(=O)c1sc2nc(-c3cccs3)ccc2c1N,86.5%,108.2%,-33.3,63.7*,?,48.6*
Cc1cccc(-n2ccc(=O)c(C(=O)Nc3ccc(S(=O)(=O)Nc4onc(C)c4C)cc3)n2)c1,-2.6%,28.0%,7.2,-9.9,1.1%,-3.8
CN(Cc1ccc(Cl)cc1Cl)C(=O)c1cc(=O)c2ccccc2o1,-8.2%,-14.2%,-63.0*,24.2,-11.7%,-0.7
O=C(c1ccc(CN2CCOCC2)cc1)N1CCN(c2cccc(Cl)c2)CC1,0.1%,/,-32.8,-20.3,-5.0%,5.0
O=C(c1cc2ccccc2o1)N(Cc1ccco1)Cc1cccs1,?,-0.1%,2.6,/,6.5%,/
O=C(Nc1ccccc1)N1CCN(Cc2ccc3c(c2)OCO3)CC1,/,?,-35.8,-13.8,14.0%,-4.4

# Screening results deposited in PubChem by National Center for Advancing Translational Sciences (NCATS).
